# Assay results as given in PubChem BioAssay AID2540 (Sanford-Burnham Center for Chemical Genomics, 2010).
# Screen size: about 330,000 compounds; about 4,100 (1.2%) were called active. This is one part of a sample in which actives are shown more often than they occur. Cut-off read from the data, not from the text of the source: active = inhibition above about 50%; inactive = the rest.
# Molecular target: Sentrin-specific protease 8 (Homo sapiens) (UniProt Q96LD8)
# Assay: SENP8 protease inhibitors, primary screen, biochemical, luminescence (AID 2540)
# Details: purified SENP8, Z-RLRGG-aminoluciferin cleavage, at 10 µM, hits give high values
# Sentrin-specific protease 8 (Homo sapiens), sequence (Q96LD8 whole entry, looked up): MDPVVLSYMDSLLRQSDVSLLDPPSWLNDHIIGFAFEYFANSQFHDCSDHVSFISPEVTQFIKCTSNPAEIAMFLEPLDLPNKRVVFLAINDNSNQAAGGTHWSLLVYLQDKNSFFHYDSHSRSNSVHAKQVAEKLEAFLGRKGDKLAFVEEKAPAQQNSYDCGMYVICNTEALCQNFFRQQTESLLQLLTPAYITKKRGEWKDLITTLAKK
row,SMILES,inhibition
1,CC(=O)c1cc2c(cc1NC(=O)CN1CCCCCC1)OCO2,6.92% (inactive)
2,N#Cc1c(N)sc2c1CCN(C(=O)OCc1ccccc1)C2,2.15% (inactive)
3,Clc1ccc(-n2nnnc2CN2CCCCC2)cc1Cl,-12% (inactive)
4,NNC(=O)c1cnn(-c2ccccc2)c1C(F)(F)F,-1.96% (inactive)
5,O=C(c1ccncc1)c1ccc([N+](=O)[O-])cc1,-5.02% (inactive)
6,CC(C)[C@H](NC(=O)N1CCn2c1nc1ccccc12)C(=O)NC1CC1,-8.07% (inactive)
7,COC(=O)c1ccc(/C=C/c2c(-c3ccc(OC)cc3)sc3ccccc23)cc1,-2.53% (inactive)
8,CC(=O)Nc1ccccc1NC(=O)c1cc(C)cc(C)c1,-8.13% (inactive)
9,O=C(c1ccccc1)C(Cn1cncn1)C(Sc1ccccc1)c1ccccc1 (centres undefined),-0.476% (inactive)
10,c1ccc(Nc2nc(-c3ccncc3)cs2)nc1,80.4% (active)
11,CN1CCN(c2ccc(NC(=O)c3ccc4c(c3)OCCO4)cc2Cl)CC1,3.49% (inactive)
12,COc1cc(NC(=O)COC(=O)c2ccc([N+](=O)[O-])s2)cc(OC)c1OC,63.8% (active)
13,CCOC(=O)c1sc(NC(=O)c2ccncc2)nc1C,88.2% (active)
14,N#CCCN(C(=O)COC(=O)c1ccc2c(c1)OCCO2)c1ccccc1,10% (inactive)
15,COc1ccc(C/C(C)=N/NC(=O)c2cc(C)oc2C)cc1,-5.88% (inactive)
16,COc1cc(/C=N/NC(=O)CCc2n[nH]c(=O)[nH]c2=O)ccc1O,1.52% (inactive)
17,CCc1cc(CNC(=O)CC2C(=O)NCCN2CC2CCCCC2)on1 (centres undefined),-2.78% (inactive)
18,COc1cc(C(=O)NCC2(c3ccccc3)CCCC2)ccc1OC(C)C,1.28% (inactive)
19,CCN(CC)S(=O)(=O)c1ccc(-c2cn3ccc(C)cc3n2)cc1,-1.4% (inactive)
20,NC(=O)c1ccc(Nc2ccc3c(c2)CCC3)c([N+](=O)[O-])c1,-12.7% (inactive)
21,CCOc1ccc(N/C=C/C(=O)c2ccccc2)cc1,93.7% (active)
22,Cn1c(-c2ccco2)nc2cc3ccccc3cc21,94.4% (active)

row,SMILES,inhibition
1,CNC(=O)c1cc2c(ccc3ccccc32)oc1=N,-3% (inactive)
2,O=C(COc1ccc2c(c1)CCC2)N1CCN(c2ccc(F)cc2)CC1,-17.5% (inactive)
3,Cc1cccc(NS(=O)(=O)c2ccc(C)c(C(=O)NCC(c3ccccc3)N(C)C)c2)c1 (centres undefined),8.98% (inactive)
4,CCn1c(SCC(=O)NC2CC2)nnc1-c1ccccc1OC,-9.1% (inactive)
5,CCC1Nc2ncnc(N3CCN(c4ccccc4)CC3)c2N(Cc2ccc(Cl)cc2)C1=O (centres undefined),-14% (inactive)
6,CCOC(=O)c1ccc(Nc2cc(C)nc3nc(C)nn23)cc1,7.18% (inactive)
7,CCN1CCN(c2nc(Nc3cccc(F)c3)nc(N)c2[N+](=O)[O-])CC1,-4.79% (inactive)
8,O=C(Nc1cccc(Cl)c1)Nc1ccccc1NS(=O)(=O)c1cccs1,11.3% (inactive)
9,CSCc1ccc(C(=O)Nc2cc(C)cc(C)c2)cc1,72.8% (active)
10,COc1ccccc1CCNS(=O)(=O)c1cc2c3c(c1)C(C)C(=O)N3CCC2 (centres undefined),-8.53% (inactive)
11,O=C(Nc1ncc([N+](=O)[O-])s1)C1COc2ccccc2O1 (centres undefined),95.6% (active)
12,Cc1[nH]n(C)c(=O)c1N=Nc1ccc(S(C)(=O)=O)cc1,-4.34% (inactive)
13,Cc1ccc(O)c(NC(=S)NC(=O)COc2ccc(Br)cc2)c1,-5.01% (inactive)
14,O=C(Nc1nnc(C2CC2)s1)c1cc(Cl)sc1Cl,-4.61% (inactive)
15,Cc1cc(OC(=O)c2ccc(OC(C)C)cc2)c([N+](=O)[O-])c(=O)[nH]1,1.33% (inactive)
16,CC(NC(=O)c1cc2cc(Cl)ccc2oc1=N)c1ccccc1 (centres undefined),-6.62% (inactive)
17,Clc1ccc(-c2cc(-c3ccccn3)on2)c(Cl)c1,98% (active)
18,CCOC(=O)c1ccc(Nc2cc3ccccc3c(=O)[nH]2)cc1,64.2% (active)
19,Cc1cc(=O)[nH]c(N/N=C/c2ccc3c(c2)OCCO3)n1,-1.24% (inactive)
20,CCc1ccc(NC(=O)N2CCc3ccccc3C2)cc1,-3.45% (inactive)
21,N#Cc1ccc(OCC(=O)NC(=O)NC2CCS(=O)(=O)C2)cc1 (centres undefined),0.761% (inactive)
22,CCCCn1c(N)c(N(CC(C)C)C(=O)CN(C)S(=O)(=O)c2ccc(F)cc2)c(=O)[nH]c1=O,2.26% (inactive)

row,SMILES,inhibition
1,O=C(Nc1ccc(N2CCOCC2)cc1)c1ccc2c(c1)OCO2,12.3% (inactive)
2,CN(C)c1cc(-c2ccc(F)cc2)oc(=O)c1Cl,2.47% (inactive)
3,Cc1ccc(S(=O)(=O)NCCNC(C)c2ccc(Br)cc2)cc1 (centres undefined),2.45% (inactive)
4,COc1cc(N=Cc2c(O)c3ccccc3oc2=O)c(OC)cc1Cl,20% (inactive)
5,COc1cccc(/C=C/c2ccc3ccccc3n2)c1OC(C)=O,17.7% (inactive)
6,c1c2c(cc3sc(N4CCCCC4)nc13)OCCO2,96.5% (active)
7,CC(NC(=O)Nc1cccc([N+](=O)[O-])c1)c1ccc2c(c1)OCO2 (centres undefined),-0.051% (inactive)
8,COc1cccc(C(=O)NNC(=O)c2cccc(F)c2)c1,-1.03% (inactive)
9,CCN1C(=NCc2ccc(OC)cc2)N[C@@H](CCc2ccccc2)[C@H](C(=O)NCc2ccc(OC)cc2)[C@H]1C,-2.38% (inactive)
10,CCOC(=O)N1CCN(C(=O)Cn2cnc3ccccc3c2=O)CC1,-8.63% (inactive)
11,N=c1oc2ccccc2cc1C(=O)N/N=C/c1ccccc1,86.5% (active)
12,COc1ccc([N+](=O)[O-])cc1-c1nc2ccccc2nc1-c1ccccc1,12.3% (inactive)
13,CCN(CC)CCn1c2c(c(SCC(=O)Nc3nc4ccccc4s3)nc1=O)CCCC2,3.66% (inactive)
14,O=C1c2ccccc2-c2ncnc3c(N4CCOCC4)cc(N4CCOCC4)c1c23,-2.88% (inactive)
15,CCOC(=O)c1cnc2[nH]c3ccccc3n2c1=O,78.1% (active)
16,COc1ccc(-n2nnnc2CNC(=O)c2ccc3ccccc3c2)cc1,-10.6% (inactive)
17,CCOC(=O)C1CCCN(C(=O)COc2ccc(N(C)S(=O)(=O)c3ccc(C)cc3)cc2)C1 (centres undefined),-0.395% (inactive)
18,Cc1ccc(-c2cn3cc(C)ccc3n2)cc1,84.7% (active)
19,CCN1C(=O)c2cccc3c(N)ccc1c23,83.8% (active)
20,O=C(N/N=C/c1ccc([N+](=O)[O-])cc1)C(=O)N1CCCC1,-9.06% (inactive)
